# Test results taken from PMC5540273 (PLoS ONE, 2017).
# Experiments:
# Conditions in all cases: concentration: 1 μM,replicates: in singlicate; n = 1
# [1] = test system: AAK1
# [2] = test system: ABL1-nonphosphorylated
# [3] = test system: ABL1-phosphorylated
# [4] = test system: ABL2
# [5] = test system: ACVR1B
# [6] = test system: ACVR1
# [7] = test system: ACVR2A
# [8] = test system: ACVR2B
# [9] = test system: ACVRL1
# [10] = test system: T1, ADCK3
# T1 construct: gene CABC1
# 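Further: KINOMEscan kinase panel screen.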
structure (smiles),measurement,setting,value
Cn1ccc2ncnc(Oc3ccc(NC(=O)Nc4cccc(C(F)(F)F)c4)c(Cl)c3)c21,%Inh,[1],0%
same,%Inh,[2],88%
same,%Inh,[3],19%
same,%Inh,[4],21%
same,%Inh,[5],1%
same,%Inh,[6],0%
same,%Inh,[7],0%
same,%Inh,[8],47%
same,%Inh,[9],0%
same,%Inh,[10],5%
Cn1ccc2ncnc(Oc3ccc(NC(=O)Nc4cncc(C(F)(F)F)c4)c(Cl)c3)c21,%Inh,[1],0%
same,%Inh,[2],92.7%
same,%Inh,[3],35%
same,%Inh,[4],27%
same,%Inh,[5],0%
same,%Inh,[6],0%
same,%Inh,[7],0%
same,%Inh,[8],0%
same,%Inh,[9],0%
same,%Inh,[10],2%
CC(C)c1nc(-c2cccc(NS(=O)(=O)c3ccccc3)c2)c(-c2ccnc(Nc3ccc4c(c3)CN(C)CC4)n2)s1 [GSK1649598],%Inh,[1],25%
same,%Inh,[2],99.8%
same,%Inh,[3],97.3%
same,%Inh,[4],98.7%
same,%Inh,[5],93.5%
same,%Inh,[6],99%
same,%Inh,[7],24%
same,%Inh,[8],94.5%
same,%Inh,[9],80%
same,%Inh,[10],100%
CS(=O)(=O)c1cccc(CNc2nc(Nc3ccc4c(c3)[C@@H]3C[C@@H]4CNC3=O)ncc2C(F)(F)F)c1,%Inh,[1],92.6%
same,%Inh,[2],97.9%
same,%Inh,[3],93.2%
same,%Inh,[4],66%
same,%Inh,[5],0%
same,%Inh,[6],0%
same,%Inh,[7],0%
same,%Inh,[8],0%
same,%Inh,[9],0%
same,%Inh,[10],0%
Cc1cccc2c(-c3ccncc3)c(-c3ccc(F)cc3)nn12.Cl [GW461487],%Inh,[1],14%
same,%Inh,[2],0%
same,%Inh,[3],0%
same,%Inh,[4],5%
same,%Inh,[5],18%
same,%Inh,[6],9%
same,%Inh,[7],0%
same,%Inh,[8],11%
same,%Inh,[9],0%
same,%Inh,[10],18%
Cn1ccc2ncnc(Oc3ccc(NC(=O)Nc4cc(C(C)(C)C)on4)c(Cl)c3)c21,%Inh,[1],18%
same,%Inh,[2],94.8%
same,%Inh,[3],51%
same,%Inh,[4],46%
same,%Inh,[5],15%
same,%Inh,[6],0%
same,%Inh,[7],12%
same,%Inh,[8],12%
same,%Inh,[9],0%
same,%Inh,[10],0%
C[C@@H](Oc1cc(-n2cnc3cc(-c4cnn(C)c4)ccc32)sc1C(N)=O)c1ccccc1Cl [GSK580432],%Inh,[1],82%
same,%Inh,[2],58%
same,%Inh,[3],63%
same,%Inh,[4],63%
same,%Inh,[5],0%
same,%Inh,[6],0%
same,%Inh,[7],0%
same,%Inh,[8],25%
same,%Inh,[9],0%
same,%Inh,[10],13%
CCOC(=O)N1CCC(n2cnc(-c3ccc(F)cc3)c2-c2ccnc(N)n2)CC1 [SB-219952],%Inh,[1],0%
same,%Inh,[2],60%
same,%Inh,[3],2%
same,%Inh,[4],0%
same,%Inh,[5],33%
same,%Inh,[6],28%
same,%Inh,[7],0%
same,%Inh,[8],0%
same,%Inh,[9],10%
same,%Inh,[10],15%
COC(=O)Nc1nc2cc(Oc3ccc(NC(=O)Nc4cc(C(F)(F)F)ccc4Cl)cc3)ccc2[nH]1.Cl [GW697465],%Inh,[1],0%
same,%Inh,[2],97%
same,%Inh,[3],32%
same,%Inh,[4],89%
same,%Inh,[5],0%
same,%Inh,[6],0%
same,%Inh,[7],0%
same,%Inh,[8],0%
same,%Inh,[9],0%
same,%Inh,[10],82%
CCNCC(Cc1ccccc1)NC(=O)c1cc(Br)c(-c2ccnc3[nH]ccc23)s1.Cl.Cl (centres unmarked) [GSK1383280],%Inh,[1],39%
same,%Inh,[2],15%
same,%Inh,[3],14%
same,%Inh,[4],19%
same,%Inh,[5],0%
same,%Inh,[6],0%
same,%Inh,[7],0%
same,%Inh,[8],2%
same,%Inh,[9],0%
same,%Inh,[10],12%
C[C@@H](Oc1cc(-n2cnc3ccc(-c4ccncc4)cc32)sc1C(N)=O)c1ccccc1Cl [GSK483724],%Inh,[1],60%
same,%Inh,[2],0%
same,%Inh,[3],0%
same,%Inh,[4],21%
same,%Inh,[5],0%
same,%Inh,[6],32%
same,%Inh,[7],0%
same,%Inh,[8],0%
same,%Inh,[9],0%
same,%Inh,[10],52%
COC(=O)c1cccc(NC(=O)NC2CCN(c3ccnc(NCc4ccc(F)cc4)n3)CC2)c1 [GSK1379860],%Inh,[1],0%
same,%Inh,[2],0%
same,%Inh,[3],0%
same,%Inh,[4],14%
same,%Inh,[5],0%
same,%Inh,[6],0%
same,%Inh,[7],0%
same,%Inh,[8],23%
same,%Inh,[9],0%
same,%Inh,[10],5%
Cl.Nc1n[nH]c2cc(-c3ccccn3)ccc12 [GSK2189892],%Inh,[1],17%
same,%Inh,[2],0%
same,%Inh,[3],0%
same,%Inh,[4],0%
same,%Inh,[5],0%
same,%Inh,[6],10%
same,%Inh,[7],0%
same,%Inh,[8],6%
same,%Inh,[9],0%
same,%Inh,[10],11%
CN1CCN(CCCNc2nccc(-c3c(-c4ccc(F)cc4)nn4cc(C(N)=O)ccc34)n2)CC1 [GW622475],%Inh,[1],33%
same,%Inh,[2],10%
same,%Inh,[3],0%
same,%Inh,[4],17%
same,%Inh,[5],94.9%
same,%Inh,[6],90.6%
same,%Inh,[7],19%
same,%Inh,[8],45%
same,%Inh,[9],77%
same,%Inh,[10],96.7%
COc1cc2nccc(Nc3ccc(Oc4ccccc4)cc3)c2cc1OC.Cl [GI261656],%Inh,[1],6%
same,%Inh,[2],89%
same,%Inh,[3],14%
same,%Inh,[4],16%
same,%Inh,[5],0%
same,%Inh,[6],0%
same,%Inh,[7],0%
same,%Inh,[8],0%
same,%Inh,[9],0%
same,%Inh,[10],5%
CSc1nccc(-c2c(-c3ccc(F)cc3)ncn2CCCN2CCOCC2)n1.Cl [SB-217146],%Inh,[1],0%
same,%Inh,[2],35%
same,%Inh,[3],31%
same,%Inh,[4],0%
same,%Inh,[5],0%
same,%Inh,[6],0%
same,%Inh,[7],0%
same,%Inh,[8],0%
same,%Inh,[9],0%
same,%Inh,[10],0%
O=C(Nc1ccc(Oc2ccc3nc(NC(=O)C4CC4)cn3n2)c(F)c1)c1cccn(-c2ccccc2)c1=O,%Inh,[1],0%
same,%Inh,[2],99.9%
same,%Inh,[3],88%
same,%Inh,[4],62%
same,%Inh,[5],0%
same,%Inh,[6],19%
same,%Inh,[7],28%
same,%Inh,[8],31%
same,%Inh,[9],1%
same,%Inh,[10],16%
